Assay results from article PMC11006913.
Substitutions are numbered along the chain they refer to.

Experiments:
Assay in all cases: PBM; 200 nM protein, PBS
Conditions in all cases: dsDNA, one strand shown
VENTX [1] = target: T1, VENTX (Homo sapiens, UniProt O95231 78-163, R121Q)
T1 sequence: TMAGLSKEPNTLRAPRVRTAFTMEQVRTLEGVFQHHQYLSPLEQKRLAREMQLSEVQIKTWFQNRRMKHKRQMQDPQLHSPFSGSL

VENTX [2] = target: T2, VENTX (Homo sapiens, UniProt O95231 78-163)
T2 sequence: T1 sequence with Q44R

HOXC10 [3] = target: HOXC10 (Homo sapiens, UniProt Q9NYD6 254-340)
Chain of HOXC10 (Homo sapiens, UniProt Q9NYD6 254-340) (Q9NYD6 254-340): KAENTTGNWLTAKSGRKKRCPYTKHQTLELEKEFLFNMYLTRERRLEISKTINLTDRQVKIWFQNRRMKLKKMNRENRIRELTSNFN

VENTX [4] = target: T3, VENTX (Homo sapiens, UniProt O95231 78-163, Y115F)
T3 sequence: T1 sequence with Y38F, Q44R

HOXA2 [5] = target: HOXA2 (Homo sapiens, UniProt O43364 129-215, R185T)
Chain of HOXA2 (Homo sapiens, UniProt O43364 129-215, R185T) (O43364 129-215 R185T): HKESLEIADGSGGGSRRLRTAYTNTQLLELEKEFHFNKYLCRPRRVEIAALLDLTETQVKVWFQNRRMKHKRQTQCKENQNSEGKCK

HOXA2 [6] = target: HOXA2 (Homo sapiens, UniProt O43364 129-215, R185K)
Chain of HOXA2 (Homo sapiens, UniProt O43364 129-215, R185K) (O43364 129-215 R185K): as the sequence (O43364 129-215 R185T) above, with T57K counted along it

HOXC10 [7] = target: HOXC10 (Homo sapiens, UniProt Q9NYD6 254-340, K271E)
Chain of HOXC10 (Homo sapiens, UniProt Q9NYD6 254-340, K271E) (Q9NYD6 254-340 K271E): as the sequence (Q9NYD6 254-340) above, with K18E counted along it

HOXA2 [8] = target: HOXA2 (Homo sapiens, UniProt O43364 129-215, Y150S)
Chain of HOXA2 (Homo sapiens, UniProt O43364 129-215, Y150S) (O43364 129-215 Y150S): as the sequence (O43364 129-215 R185T) above, with Y22S, T57R counted along it

HOXA2 [9] = target: HOXA2 (Homo sapiens, UniProt O43364 129-215)
Chain of HOXA2 (Homo sapiens, UniProt O43364 129-215) (O43364 129-215): as the sequence (O43364 129-215 R185T) above, with T57R counted along it

ALX4 [10] = target: ALX4 (Homo sapiens, UniProt Q9H161 200-286)
Chain of ALX4 (Homo sapiens, UniProt Q9H161 200-286) (Q9H161 200-286): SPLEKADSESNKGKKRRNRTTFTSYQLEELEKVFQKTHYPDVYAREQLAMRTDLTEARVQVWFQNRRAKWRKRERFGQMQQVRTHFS

ALX4 [11] = target: ALX4 (Homo sapiens, UniProt Q9H161 200-286, Q225E)
Chain of ALX4 (Homo sapiens, UniProt Q9H161 200-286, Q225E) (Q9H161 200-286 Q225E): as the sequence (Q9H161 200-286) above, with Q26E counted along it

NKX2-6 [12] = target: T4, NKX2-6 (Homo sapiens, UniProt A6NCS4 118-204, R150C)
T4 sequence: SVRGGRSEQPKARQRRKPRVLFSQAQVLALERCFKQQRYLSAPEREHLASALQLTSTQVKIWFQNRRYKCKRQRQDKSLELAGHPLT

ALX3 [13] = target: ALX3 (Homo sapiens, UniProt O95076 139-225, N203Q)
Chain of ALX3 (Homo sapiens, UniProt O95076 139-225, N203Q) (O95076 139-225 N203Q): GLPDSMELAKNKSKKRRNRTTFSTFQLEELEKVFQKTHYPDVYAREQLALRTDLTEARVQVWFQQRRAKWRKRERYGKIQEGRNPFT

NKX2-6 [14] = target: T5, NKX2-6 (Homo sapiens, UniProt A6NCS4 118-204)
T5 sequence: T4 sequence with C33R

ALX3 [15] = target: ALX3 (Homo sapiens, UniProt O95076 139-225)
Chain of ALX3 (Homo sapiens, UniProt O95076 139-225) (O95076 139-225): as the sequence (O95076 139-225 N203Q) above, with Q65N counted along it

VAX1 [16] = target: VAX1 (Homo sapiens, UniProt Q5SQQ9 86-172)
Chain of VAX1 (Homo sapiens, UniProt Q5SQQ9 86-172) (Q5SQQ9 86-172): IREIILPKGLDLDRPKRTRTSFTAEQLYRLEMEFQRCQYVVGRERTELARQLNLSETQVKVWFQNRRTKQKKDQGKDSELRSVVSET

ALX3 [17] = target: ALX3 (Homo sapiens, UniProt O95076 139-225, L168Q)
Chain of ALX3 (Homo sapiens, UniProt O95076 139-225, L168Q) (O95076 139-225 L168Q): as the sequence (O95076 139-225 N203Q) above, with L30Q, Q65N counted along it

NKX2-6 [18] = target: T6, NKX2-6 (Homo sapiens, UniProt A6NCS4 118-204, F151L)
T6 sequence: T4 sequence with C33R, F34L

ALX3 [19] = target: ALX3 (Homo sapiens, UniProt O95076 139-225, L168V)
Chain of ALX3 (Homo sapiens, UniProt O95076 139-225, L168V) (O95076 139-225 L168V): as the sequence (O95076 139-225 N203Q) above, with L30V, Q65N counted along it

VAX1 [20] = target: VAX1 (Homo sapiens, UniProt Q5SQQ9 86-172, T142I)
Chain of VAX1 (Homo sapiens, UniProt Q5SQQ9 86-172, T142I) (Q5SQQ9 86-172 T142I): as the sequence (Q5SQQ9 86-172) above, with T57I counted along it

ALX3 [21] = target: ALX3 (Homo sapiens, UniProt O95076 139-225, N203S)
Chain of ALX3 (Homo sapiens, UniProt O95076 139-225, N203S) (O95076 139-225 N203S): as the sequence (O95076 139-225 N203Q) above, with Q65S counted along it

VAX1 [22] = target: VAX1 (Homo sapiens, UniProt Q5SQQ9 86-172, K157R)
Chain of VAX1 (Homo sapiens, UniProt Q5SQQ9 86-172, K157R) (Q5SQQ9 86-172 K157R): as the sequence (Q5SQQ9 86-172) above, with K72R counted along it

HOXB6 [23] = target: HOXB6 (Homo sapiens, UniProt P17509 132-218, K202E)
Chain of HOXB6 (Homo sapiens, UniProt P17509 132-218, K202E) (P17509 132-218 K202E): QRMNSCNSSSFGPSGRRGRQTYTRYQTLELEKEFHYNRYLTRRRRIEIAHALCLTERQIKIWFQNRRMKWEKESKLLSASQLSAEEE

PITX2 = PITX2 (Homo sapiens, UniProt Q99697 72-157)
HOXB6 [24] = target: HOXB6 (Homo sapiens, UniProt P17509 132-218)
Chain of HOXB6 (Homo sapiens, UniProt P17509 132-218) (P17509 132-218): as the sequence (P17509 132-218 K202E) above, with E71K counted along it

PAX4 [25] = target: T7, PAX4 (Homo sapiens, UniProt O43316 9-242, R200K)
T7 sequence: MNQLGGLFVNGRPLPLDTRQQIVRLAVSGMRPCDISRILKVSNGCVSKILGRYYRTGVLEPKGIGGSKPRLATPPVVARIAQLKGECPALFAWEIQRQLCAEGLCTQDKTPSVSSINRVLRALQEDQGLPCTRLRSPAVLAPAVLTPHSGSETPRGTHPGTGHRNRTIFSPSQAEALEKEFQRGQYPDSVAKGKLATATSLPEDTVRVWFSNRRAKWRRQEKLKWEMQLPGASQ

PAX4 [26] = target: T8, PAX4 (Homo sapiens, UniProt O43316 9-242)
T8 sequence: T7 sequence with K192R

MSX2 = MSX2 (Homo sapiens, UniProt P35548 130-214, R199I)
Chain of MSX2 (P35548 130-214 R199I): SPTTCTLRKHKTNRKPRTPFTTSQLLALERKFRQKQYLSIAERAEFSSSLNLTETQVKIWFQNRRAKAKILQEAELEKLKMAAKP

PAX4 [27] = target: T9, PAX4 (Homo sapiens, UniProt O43316 9-242, R200Q)
T9 sequence: T7 sequence with K192Q

PAX4 [28] = target: T10, PAX4 (Homo sapiens, UniProt O43316 9-242, F177V)
T10 sequence: T7 sequence with F169V, K192R

PAX4 [29] = target: T11, PAX4 (Homo sapiens, UniProt O43316 9-242, F177Y)
T11 sequence: T7 sequence with F169Y, K192R

PAX4 [30] = target: T12, PAX4 (Homo sapiens, UniProt O43316 9-242, R227W)
T12 sequence: T7 sequence with K192R, R219W

PRRX1 [31] = target: PRRX1 (Homo sapiens, UniProt P54821 80-166, F113S)
Chain of PRRX1 (Homo sapiens, UniProt P54821 80-166, F113S) (P54821 80-166 F113S): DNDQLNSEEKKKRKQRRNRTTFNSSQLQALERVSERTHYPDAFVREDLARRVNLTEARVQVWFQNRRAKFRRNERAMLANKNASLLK

PRRX1 [32] = target: PRRX1 (Homo sapiens, UniProt P54821 80-166)
Chain of PRRX1 (Homo sapiens, UniProt P54821 80-166) (P54821 80-166): as the sequence (P54821 80-166 F113S) above, with S34F counted along it

CACTGGGG
binding signal (VENTX [1]): 7.92 upbm affinity estimate (log intensity, higher = more binding, comparable within an allelic series) | binding signal (VENTX [2]): 7.73 upbm affinity estimate (log intensity, higher = more binding, comparable within an allelic series) | binding signal (HOXC10 [3]): 10 upbm affinity estimate (log intensity, higher = more binding, comparable within an allelic series) | binding signal (VENTX [4]): 7.93 upbm affinity estimate (log intensity, higher = more binding, comparable within an allelic series) | binding signal (HOXA2 [5]): 7.07 upbm affinity estimate (log intensity, higher = more binding, comparable within an allelic series) | binding signal (HOXA2 [6]): 10.1 upbm affinity estimate (log intensity, higher = more binding, comparable within an allelic series) | binding signal (HOXC10 [7]): 10 upbm affinity estimate (log intensity, higher = more binding, comparable within an allelic series) | binding signal (HOXA2 [8]): 10.4 upbm affinity estimate (log intensity, higher = more binding, comparable within an allelic series) | binding signal (HOXA2 [9]): 7.07 upbm affinity estimate (log intensity, higher = more binding, comparable within an allelic series)

CGCCTGCC
binding signal (VENTX [1]): 8.19 upbm affinity estimate (log intensity, higher = more binding, comparable within an allelic series) | binding signal (VENTX [2]): 8.35 upbm affinity estimate (log intensity, higher = more binding, comparable within an allelic series) | binding signal (ALX4 [10]): 7.81 upbm affinity estimate (log intensity, higher = more binding, comparable within an allelic series) | binding signal (VENTX [4]): 8.31 upbm affinity estimate (log intensity, higher = more binding, comparable within an allelic series) | binding signal (ALX4 [11]): 8.15 upbm affinity estimate (log intensity, higher = more binding, comparable within an allelic series) | binding signal (NKX2-6 [12]): 9.32 upbm affinity estimate (log intensity, higher = more binding, comparable within an allelic series) | binding signal (ALX3 [13]): 7.68 upbm affinity estimate (log intensity, higher = more binding, comparable within an allelic series) | binding signal (NKX2-6 [14]): 9.1 upbm affinity estimate (log intensity, higher = more binding, comparable within an allelic series) | binding signal (ALX3 [15]): 7.56 upbm affinity estimate (log intensity, higher = more binding, comparable within an allelic series) | binding signal (VAX1 [16]): 7.07 upbm affinity estimate (log intensity, higher = more binding, comparable within an allelic series) | binding signal (ALX3 [17]): 7.74 upbm affinity estimate (log intensity, higher = more binding, comparable within an allelic series) | binding signal (NKX2-6 [18]): 9.19 upbm affinity estimate (log intensity, higher = more binding, comparable within an allelic series) | binding signal (ALX3 [19]): 7.77 upbm affinity estimate (log intensity, higher = more binding, comparable within an allelic series) | binding signal (VAX1 [20]): 7.24 upbm affinity estimate (log intensity, higher = more binding, comparable within an allelic series) | binding signal (ALX3 [21]): 7.7 upbm affinity estimate (log intensity, higher = more binding, comparable within an allelic series) | binding signal (VAX1 [22]): 7.15 upbm affinity estimate (log intensity, higher = more binding, comparable within an allelic series)

AGGGGGCG
binding signal (VENTX [1]): 8.25 upbm affinity estimate (log intensity, higher = more binding, comparable within an allelic series) | binding signal (VENTX [2]): 8.25 upbm affinity estimate (log intensity, higher = more binding, comparable within an allelic series) | binding signal (HOXC10 [3]): 10 upbm affinity estimate (log intensity, higher = more binding, comparable within an allelic series) | binding signal (VENTX [4]): 8.23 upbm affinity estimate (log intensity, higher = more binding, comparable within an allelic series) | binding signal (HOXB6 [23]): 9 upbm affinity estimate (log intensity, higher = more binding, comparable within an allelic series) | binding signal (HOXA2 [5]): 7.3 upbm affinity estimate (log intensity, higher = more binding, comparable within an allelic series) | binding signal (PITX2): 8.12 upbm affinity estimate (log intensity, higher = more binding, comparable within an allelic series) | binding signal (HOXA2 [6]): 10.2 upbm affinity estimate (log intensity, higher = more binding, comparable within an allelic series) | binding signal (HOXC10 [7]): 9.95 upbm affinity estimate (log intensity, higher = more binding, comparable within an allelic series) | binding signal (HOXA2 [8]): 10.3 upbm affinity estimate (log intensity, higher = more binding, comparable within an allelic series) | binding signal (HOXA2 [9]): 7.28 upbm affinity estimate (log intensity, higher = more binding, comparable within an allelic series) | binding signal (HOXB6 [24]): 8.93 upbm affinity estimate (log intensity, higher = more binding, comparable within an allelic series)

AATAACAC
binding signal (VENTX [1]): 9.57 upbm affinity estimate (log intensity, higher = more binding, comparable within an allelic series) | binding signal (VENTX [2]): 9.93 upbm affinity estimate (log intensity, higher = more binding, comparable within an allelic series)

AGCCCGAA
binding signal (VENTX [1]): 8.34 upbm affinity estimate (log intensity, higher = more binding, comparable within an allelic series) | binding signal (VENTX [2]): 8.32 upbm affinity estimate (log intensity, higher = more binding, comparable within an allelic series) | binding signal (VENTX [4]): 8.13 upbm affinity estimate (log intensity, higher = more binding, comparable within an allelic series)

ACCAATCA
binding signal (VENTX [1]): 9.98 upbm affinity estimate (log intensity, higher = more binding, comparable within an allelic series) | binding signal (VENTX [2]): 10.7 upbm affinity estimate (log intensity, higher = more binding, comparable within an allelic series) | binding signal (PAX4 [25]): 10.5 upbm affinity estimate (log intensity, higher = more binding, comparable within an allelic series) | binding signal (PAX4 [26]): 10.6 upbm affinity estimate (log intensity, higher = more binding, comparable within an allelic series) | binding signal (MSX2): 10.9 upbm affinity estimate (log intensity, higher = more binding, comparable within an allelic series) | binding signal (PAX4 [27]): 10.7 upbm affinity estimate (log intensity, higher = more binding, comparable within an allelic series) | binding signal (PAX4 [28]): 9.96 upbm affinity estimate (log intensity, higher = more binding, comparable within an allelic series) | binding signal (PAX4 [29]): 10.1 upbm affinity estimate (log intensity, higher = more binding, comparable within an allelic series) | binding signal (PAX4 [30]): 10 upbm affinity estimate (log intensity, higher = more binding, comparable within an allelic series)

GCTAAATA
binding signal (VENTX [1]): 10.1 upbm affinity estimate (log intensity, higher = more binding, comparable within an allelic series) | binding signal (VENTX [2]): 10.6 upbm affinity estimate (log intensity, higher = more binding, comparable within an allelic series) | binding signal (VENTX [4]): 10 upbm affinity estimate (log intensity, higher = more binding, comparable within an allelic series)

GCGGGTCC
binding signal (VENTX [1]): 8.12 upbm affinity estimate (log intensity, higher = more binding, comparable within an allelic series) | binding signal (VENTX [2]): 8.25 upbm affinity estimate (log intensity, higher = more binding, comparable within an allelic series) | binding signal (HOXC10 [3]): 10 upbm affinity estimate (log intensity, higher = more binding, comparable within an allelic series) | binding signal (VENTX [4]): 8.16 upbm affinity estimate (log intensity, higher = more binding, comparable within an allelic series) | binding signal (HOXC10 [7]): 10 upbm affinity estimate (log intensity, higher = more binding, comparable within an allelic series)

CCATTAGG
binding signal (VENTX [1]): 11.7 upbm affinity estimate (log intensity, higher = more binding, comparable within an allelic series) | binding signal (VENTX [2]): 12.4 upbm affinity estimate (log intensity, higher = more binding, comparable within an allelic series) | binding signal (VENTX [4]): 11.4 upbm affinity estimate (log intensity, higher = more binding, comparable within an allelic series)

CCGAGCCC
binding signal (VENTX [1]): 8.05 upbm affinity estimate (log intensity, higher = more binding, comparable within an allelic series) | binding signal (VENTX [2]): 8.08 upbm affinity estimate (log intensity, higher = more binding, comparable within an allelic series) | binding signal (VENTX [4]): 8.04 upbm affinity estimate (log intensity, higher = more binding, comparable within an allelic series)

GCCAGGCA
binding signal (VENTX [1]): 8.27 upbm affinity estimate (log intensity, higher = more binding, comparable within an allelic series) | binding signal (VENTX [2]): 8.55 upbm affinity estimate (log intensity, higher = more binding, comparable within an allelic series) | binding signal (VENTX [4]): 8.35 upbm affinity estimate (log intensity, higher = more binding, comparable within an allelic series)

CCCATTAC
binding signal (VENTX [1]): 11.4 upbm affinity estimate (log intensity, higher = more binding, comparable within an allelic series) | binding signal (VENTX [2]): 12.4 upbm affinity estimate (log intensity, higher = more binding, comparable within an allelic series) | binding signal (VENTX [4]): 11.2 upbm affinity estimate (log intensity, higher = more binding, comparable within an allelic series)

CCGAGTCC
binding signal (VENTX [1]): 8.15 upbm affinity estimate (log intensity, higher = more binding, comparable within an allelic series) | binding signal (VENTX [2]): 8.13 upbm affinity estimate (log intensity, higher = more binding, comparable within an allelic series) | binding signal (PRRX1 [31]): 9.18 upbm affinity estimate (log intensity, higher = more binding, comparable within an allelic series) | binding signal (VENTX [4]): 8.08 upbm affinity estimate (log intensity, higher = more binding, comparable within an allelic series) | binding signal (PRRX1 [32]): 9.67 upbm affinity estimate (log intensity, higher = more binding, comparable within an allelic series)

CCCCTCAG
binding signal (VENTX [1]): 8.25 upbm affinity estimate (log intensity, higher = more binding, comparable within an allelic series) | binding signal (VENTX [2]): 8.19 upbm affinity estimate (log intensity, higher = more binding, comparable within an allelic series) | binding signal (HOXC10 [3]): 10.1 upbm affinity estimate (log intensity, higher = more binding, comparable within an allelic series) | binding signal (VENTX [4]): 8.01 upbm affinity estimate (log intensity, higher = more binding, comparable within an allelic series) | binding signal (HOXC10 [7]): 10.1 upbm affinity estimate (log intensity, higher = more binding, comparable within an allelic series)
